# Test results as given in PubChem BioAssay (NCATS).
# Records with an inconclusive call do not appear. Where a call stands in place of a potency, no number is given. Activity calls are given as the source filed them. Calls follow the shape of the dose curve; as a rule, active = well fitted inhibition curve with a large enough effect; inconclusive = small, poorly fitted or top-dose-only effect; inactive = no such curve, though single readings can be large or run the other way.
# Assay: qHTS assay for measurement of the activity of small molecule inhibitors on Zika virus induced Caspase-3 activity in human iPSC derived neural progenitor cells (hNPCs) (AID 1224857); also: nearly all actives have a fitted effect of over 65% in size
# Conditions: hNPCs ZIKV-induced caspase-3/7, Caspase-Glo luminescence, 6 h; series mostly up to 45.7 µM
# In short: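 Pretreat hNPCs with compound 1 h; infect ZIKV 2 FFU/cell; 6 h 37 C, 5% CO2; Caspase-Glo 3/7, 30 min RT; luminescence; normalize to no-virus and virus-only wells.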
row,Structure (SMILES),Potency
1,Cc1c[nH]c2ccccc12,inactive
2,Oc1ccccc1C=NCc1ccccc1,inactive
3,CN(Cc1ccc(C(C)(C)C)cc1)Cc1cccc2ccccc12,inactive
4,C=CCN1CCc2nc(N)sc2CC1,inactive
5,Cc1cc(C)cc(OCC2CNC(=O)O2)c1 (stereo unspecified),inactive
6,C=C[C@@]1(C)CC(=O)[C@]2(O)[C@@]3(C)[C@@H](O)CCC(C)(C)[C@@H]3[C@H](O)[C@H](OC(C)=O)[C@@]2(C)O1,inactive
7,CCOc1cc(OCC)c(C(=O)CCC(=O)O)cc1OCC,inactive
8,O=C(Nc1ccc([N+](=O)[O-])cc1)Nc1ccc([N+](=O)[O-])cc1,inactive
9,CNCCCCOc1ccccc1Cc1ccccc1,inactive
10,COc1cc(C(=S)N2CCOCC2)ccc1O,inactive
11,CCc1oc2ccccc2c1C(=O)c1cc(Br)c(O)c(Br)c1,inactive
12,CC(C)Nc1cccnc1N1CCN(C(=O)c2cc3cc(NS(C)(=O)=O)ccc3[nH]2)CC1,inactive
13,O=C1C(O)=C(O)C(=O)C(O)=C1O,inactive
14,CCCCN=C(N)N=C(N)N,inactive
15,CCCN(CCc1cccs1)[C@H]1CCc2c(O)cccc2C1,inactive
16,CCOc1ccccc1C(N)=O,inactive
17,C=C1c2cccc(O)c2C(O)=C2C(=O)[C@]3(O)C(O)=C(C(N)=O)C(=O)[C@@H](N(C)C)[C@@H]3[C@@H](O)[C@H]12,inactive
18,CCCCCN=C(N)N/N=C/c1c[nH]c2ccc(OC)cc12,inactive

row,Structure (SMILES),Potency
1,O=C(O)Cc1csc(-c2ccc(Cl)cc2)n1,inactive
2,CCN(CC)CCNC(=O)COc1ccc(OC)cc1,inactive
3,C[N+]1(C)CCC(=C(c2ccccc2)c2ccccc2)CC1,inactive
4,CCCCN1C[C@H](O)[C@@H](O)[C@H](O)[C@H]1CO,inactive
5,NS(=O)(=O)c1cc2c(cc1Cl)NC(CC1CCCC1)NS2(=O)=O (stereo unspecified),inactive
6,CCOC(=O)c1ccc(N)cc1,inactive
7,CC(=O)Nc1ccc(S(=O)(=O)Nc2ccc([N+](=O)[O-])cc2)cc1,inactive
8,CC(=O)Nc1ccc(OC(=O)c2ccccc2OC(C)=O)cc1,inactive
9,CCc1ccc(C(=O)C(C)CN2CCCCC2)cc1 (stereo unspecified),inactive
10,CCN1CCN(C(=O)N[C@@H](C(=O)N[C@@H]2C(=O)N3C(C(=O)O)=C(CSc4nnnn4C)CS[C@H]23)c2ccc(O)cc2)C(=O)C1=O,inactive
11,C/C=C/C=N/NC(=O)c1ccncc1,inactive
12,CCOCCn1c(N2CCCN(C)CC2)nc2ccccc21,inactive
13,N/C(=N\N=C\c1ccc(Cl)cc1)N/N=C/c1ccc(Cl)cc1,inactive
14,COc1ccc(C(=O)c2ccccc2O)c(O)c1,inactive
15,Nc1ccc(S(=O)(=O)NCc2ccccc2)cc1,inactive
16,O=C1OC2(c3ccccc31)c1cc(Br)c(O)c(Br)c1Oc1c2cc(Br)c(O)c1Br,inactive
17,CC(=O)OCC1=C(C(=O)O)N2C(=O)[C@@H](NC(=O)CSc3ccncc3)[C@H]2SC1,inactive
18,O=C1OC(CN2CCOCC2)CN1/N=C/c1ccc([N+](=O)[O-])o1 (stereo unspecified),inactive
